A selection: hits, their analogues and other compounds. The true share with any hit is near 11%.
PI5P4Ka inh = inhibitors of human PI5P4K alpha | P48426 | PI5P4Kalpha enzyme, ADP-Glo luminescence, 60 min; stronger effect = lower value | max response, % | 1.2% of 330,000 active | AID 652105; active = max response of -50% or lower; inconclusive = between -30% and -50%; inactive = -30% or higher; note: value at the top dose of about 77 µM; % is set by controls: 0 for no effect and ±100 for the full control effect
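qHTS, 1536-well: enzyme/substrate mix, compound by pin tool, 5 microM ATP final; RT 60 min; ADP-Glo reagents 1 (45 min) then 2 (30 min); luminescence.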
HP1b binding inh = blocks HP1-beta chromodomain binding to methylated histone tails; P83916; AlphaScreen HP1-beta / biotin-H3K9me3 peptide binding; Potency, µM (top dose mostly 114 µM), without a hit: at the top dose activity change, negative = inhibition, usual class: inhibitors; 0.56% of 390,000 active; note: potency is the fitted concentration of half-maximal effect; nearly all actives have a fitted effect of over 70% in size
Target sequence (P83916 whole entry, looked up): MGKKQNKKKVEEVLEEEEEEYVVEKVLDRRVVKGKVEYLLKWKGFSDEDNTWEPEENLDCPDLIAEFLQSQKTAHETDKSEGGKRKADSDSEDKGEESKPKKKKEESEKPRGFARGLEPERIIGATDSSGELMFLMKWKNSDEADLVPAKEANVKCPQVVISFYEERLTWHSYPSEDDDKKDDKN
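AlphaScreen: HP1-beta (50 nM) preformed 30 min with biotin-H3(1-18)K9me3 peptide (50 nM) in PBS pH 7.4, 0.01% Tween-20. Compound added for 30 min at RT, then streptavidin donor/nickel chelate acceptor beads (10 ug/mL) for 30 min.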
G9a inh = blocks human histone lysine methyltransferase G9a. Potency, µM (doses to about 102 µM), inactives show top-dose activity, negative = inhibition, most hits filed as inhibitors. AID 504332. 8.8% of 350,000 active. G9a H3K9 monomethylation, AlphaScreen, 2 h; note: potency is the fitted concentration of half-maximal effect; % is set by controls: 0 for no effect and ±100 for the full control effect; nearly all actives have a fitted effect of over 75% in size
Target sequence (Q96KQ7 913-1193 limits assumed): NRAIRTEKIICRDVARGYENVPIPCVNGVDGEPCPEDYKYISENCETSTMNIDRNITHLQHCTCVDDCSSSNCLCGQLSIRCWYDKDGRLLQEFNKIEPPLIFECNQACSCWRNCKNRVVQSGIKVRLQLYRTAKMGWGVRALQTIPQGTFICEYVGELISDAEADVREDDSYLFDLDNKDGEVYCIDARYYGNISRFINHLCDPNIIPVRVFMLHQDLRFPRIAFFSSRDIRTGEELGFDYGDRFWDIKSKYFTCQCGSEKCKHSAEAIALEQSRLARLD
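AlphaScreen detection with an anti-monomethyl H3K9 antibody quantified product after a 2 h room-temperature reaction containing 500 nM biotinylated H3K9 peptide, 20 µM SAM and 20 nM enzyme, which had been preincubated 15 min with compound.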
L3MBTL1 inh = blocks human L3MBTL1; Q9Y468; AlphaScreen L3MBTL1–H3K9me1 peptide binding; Potency, µM (highest dose often 57.1 µM), for the others: at the top dose activity, negative = inhibition, most hits filed as inhibitors; 0.66% of 230,000 active; AID 485360; note: potency is the fitted concentration of half-maximal effect; % is set by controls: 0 for no effect and ±100 for the full control effect; nearly all actives have a fitted effect of over 60% in size
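Read-out is AlphaScreen signal from streptavidin donor and nickel chelate acceptor beads (10 ug/mL final each) bridging L3MBTL1 (50 nM) and biotinylated K9-monomethylated H3(1-15) peptide (75 nM), after 30 min compound exposure at room temperature.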
JMJD2A Tudor inh = JMJD2A Tudor domain (human) inhibition; Potency, µM (doses to about 114 µM), for inactives: at the top dose activity change, negative = inhibition, actives largely listed as inhibitors; AlphaScreen JMJD2A-Tudor / H3K4me3 peptide binding; AID 504339; 4.4% of 390,000 active; O75164; note: potency is the fitted concentration of half-maximal effect; % is set by controls: 0 for no effect and ±100 for the full control effect; nearly all actives have a fitted effect of over 50% in size
BAZ2B inh = inhibitors of human BAZ2B bromodomain; Potency, µM (series often up to 114 µM), for inactives: at the top dose activity change, negative = inhibition, most hits filed as inhibitors; 4.4% of 360,000 active; AlphaScreen BAZ2B-H3K14Ac peptide displacement; note: potency is the fitted concentration of half-maximal effect; % is set by controls: 0 for no effect and ±100 for the full control effect; nearly all actives have a fitted effect of over 60% in size
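Complex of BAZ2B and biotin-H3K14Ac (50 nM apiece) forms over 30 min at RT, then faces library compounds up to 110 uM for another 30 min; AlphaScreen beads added, 20 min dark incubation, luminescence read.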
An asterisk follows results filed as active; ? = inconclusive; . = no result given; [ ] = another dose, or the depositor's remark. Unless noted, calls come from the whole dose curve; as a rule, active = well fitted inhibition curve with a large enough effect; inconclusive = small, poorly fitted or top-dose-only effect; inactive = no such curve, though single readings can be large or run the other way.

SMILES	PI5P4Ka inh	HP1b binding inh	G9a inh	L3MBTL1 inh	JMJD2A Tudor inh	BAZ2B inh
CC(C)c1ccccc1Oc1c(C(F)(F)F)oc2c(CN3CCN(C)CC3)c(O)ccc2c1=O	.	10.9%	?	.	-21.5%	-4.1%
O=[N+]([O-])c1ccc(NC(=S)N/C(=N/CS(=O)(=O)c2ccccc2)c2ccccc2)cc1	-2.3	25.3%	11.2µM*	-7.8%	-24.6%	?
CCCCc1nn2c(=O)cc(COC(=O)c3ccccc3NC(=O)c3ccccc3OC)nc2s1	.	19.6%	13.1%[59 µM]	.	-5.0%	0.7%
O=C(Cn1c(=O)n(Cc2nc(-c3ccccc3)no2)c(=O)c2cc3c(cc21)OCO3)Nc1cccc(C(F)(F)F)c1	.	24.5%	-14.7%[59 µM]	.	-9.3%	-11.9%
Cc1nc2c(C)cccn2c1/C(O)=C1\C(=O)C(=O)N(CCN(C)C)C1c1cccs1 (configuration not stated)	0.6	13.8%	.	.	-0.4%	.
Cc1cc(C)nc(NS(=O)(=O)c2ccc(NC(=S)NC(=O)c3cccnc3)cc2)n1	0.9	-1.8%	50.1µM*	-21.2%	-16.0%	-16.7%
O=C(CCSc1ccc(Cl)cc1)NCc1ccccn1	0.1	37.1%	1.2%	-8.2%	0.8%	-16.2%
O=c1c2cc([N+](=O)[O-])cc([N+](=O)[O-])c2[nH]n1-c1ccccc1	-97.7*	35.5µM*	28.2µM*	.	35.5µM*	39.8µM*
COC(=O)NNC(=S)Nc1ccc(Br)cc1	-2.2	68.8%	50.1µM*	-5.4%	3.1%	-10.7%
CCn1cc(C(=O)OCC(=O)c2cc(C)n(-c3ccccc3)c2C)c(=O)c2ccc(C)nc21	4.5	-17.5%	20.9%[59 µM]	-1.1%	-17.5%	?
O=C(CN1C(=O)C(=O)N(Cc2ccco2)C1=O)c1c[nH]c2ccccc12	-28.0	17.5%	50.1µM*	-0.6%	-20.9%	-11.9%
COc1ccc(NC(=O)CC(C(=O)O)C(C)c2ccccc2)cc1 (configuration not stated)	2.3	37.0%	16.0%[59 µM]	5.2%	-5.5%	-3.3%
CC(C)CN(CC(C)C)c1ccc(/C=N/n2cnnc2)cc1[N+](=O)[O-]	-4.8	?	?	-15.4%	44.7µM*	?
COc1ccc(N(Cc2cccs2)C(=O)Nc2cccc(Cl)c2)cc1	.	89.9%	14.2%[59 µM]	.	20.2%	29.1%
C/C(=N\Nc1nc2ccccc2[nH]1)c1ccc(N2CCOCC2)cc1	-11.3	?	50.1µM*	-18.6%	35.5µM*	20µM*
Cc1ccc(C)c(N2CCN(CCCNC(=O)Cn3cccc3C(=O)c3ccccc3C)CC2)c1	23.7	-17.6%	-39.3%	.	?	-30.5%
OC(COc1ccc2c(c1)OCO2)CN1CCN(c2ccccc2)CC1 (configuration not stated)	-0.1	1.7%	50.1µM*	-20.1%	?	-37.8%
CNC(=O)c1nc[nH]c1C(=O)NC	-6.4	-1.8%	?	.	28.2µM*	?
CC(C)NC(=O)/C(C#N)=C/c1ccc(N(C)C)o1	6.3	10.4%	50.1µM*	-4.8%	-11.5%	-23.7%
CCCCCn1c(CN2CCN(c3cc(Cl)ccc3C)CC2)nc2c1c(=O)[nH]c(=O)n2C	.	6.7%	23.4%[12.7 µM]	-3.3%	-19.0%	-27.8%
CCc1noc(C)c1C(=O)NNC(=O)c1cc(OC)c(OC)c(OC)c1	0.0	29.2%	6.31µM*	3.8%	1.3%	2.7%
COc1ccc(NC(=O)CSc2nnc(NC(=O)Nc3ccccc3)s2)c(OC)c1	.	47.9%	-24.2%[59 µM]	.	-1.9%	2.0%
O=C(Oc1oc(-c2ccco2)nc1C=Nc1ccccc1)c1ccoc1	.	29.4%	7.08µM*	2.7%	-23.8%	-18.5%
CC1(C(=O)O)NCCc2cc(O)c(O)cc21 (configuration not stated)	.	.	17.8µM*	.	.	.
O=C(CNc1cc(S(=O)(=O)N2CCOCC2)ccc1N1CCCC1)N1CCc2ccccc21	-1.6	-11.2%	35.5µM*	-7.8%	?	?
S=c1[nH]ccn1Cc1ccccc1	-4.9	-31.0%	6.31µM*	-12.1%	14.1µM*	-14.7%
CCN1C(=O)/C(=C2\SC(=S)N(NC(=O)c3cccnc3)C2=O)c2ccccc21	-20.2	-14.5%	39.8µM*	.	?	?
O=C(Nc1ccc(S(=O)(=O)NCc2ccco2)cc1)C1CCCCC1	-15.2	15.8%	44.7µM*	-0.9%	-17.5%	-35.4%
